Results taken from article PMC5540273 (PLoS ONE, 2017).

Columns and labels:
Conditions in all cases: concentration: 1 μM,replicates: in singlicate; n = 1
MEK5 = system: T1, MEK5
T1 construct: gene MAP2K5

MEK6 = system: T2, MEK6
T2 construct: gene MAP2K6

MELK = system: MELK
MERTK = system: MERTK
MET = system: MET
MINK = system: T3, MINK
T3 construct: gene MINK1

MKK7 = system: MKK7
MKNK1 = system: MKNK1
MKNK2 = system: MKNK2
MLCK = system: T4, MLCK
T4 construct: gene MYLK3

MLK1 = system: T5, MLK1
T5 construct: gene MAP3K9

MLK2 = system: MLK2
MLK3 = system: MLK3
MRCKA = system: MRCKA
MRCKB = system: T6, MRCKB
T6 construct: gene CDC42BPB

MST1R = system: MST1R
MST1 = system: T7, MST1
T7 construct: gene STK4

MST2 = system: T8, MST2
T8 construct: gene STK3

MST3 = system: T9, MST3
T9 construct: gene STK24

MST4 = system: MST4
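Note: KINOMEscan kinase panel screen.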

Compound	%Inh (MEK5)	%Inh (MEK6)	%Inh (MELK)	%Inh (MERTK)	%Inh (MET)	%Inh (MINK)	%Inh (MKK7)	%Inh (MKNK1)	%Inh (MKNK2)	%Inh (MLCK)	%Inh (MLK1)	%Inh (MLK2)	%Inh (MLK3)	%Inh (MRCKA)	%Inh (MRCKB)	%Inh (MST1R)	%Inh (MST1)	%Inh (MST2)	%Inh (MST3)	%Inh (MST4)
COc1cc2ncn(-c3cc(OCC4CCCCC4)c(C(N)=O)s3)c2cc1OC [GSK204559]	99.6%	0%	13%	33%	17%	31%	0%	33%	10%	3%	12%	33%	34%	0%	0%	35%	11%	0%	0%	0%
Cc1ccc2c(-c3ccnc(Nc4ccc(C(F)(F)F)cc4)n3)cnn2n1 [GW819776]	33%	13%	0%	26%	5%	18%	0%	0%	0%	0%	7%	35%	3%	0%	16%	0%	13%	39%	0%	0%
COc1cc2c(Nc3ccc(NC(=O)c4ccccc4)cc3)ncnc2cc1OCCCN1CCOCC1 [GSK301329]	99.9%	0%	4%	65%	50%	17%	0%	0%	18%	0%	0%	0%	13%	0%	0%	43%	16%	0%	0%	10%
C[C@@H]1CNc2c(sc3ccc4nc(-c5ccc(O)cc5)ccc4c23)C(=O)N1	67%	13%	0%	62%	92.7%	61%	0%	27%	34%	52%	0%	9%	0%	0%	0%	23%	0%	42%	25%	0%
O=C(NOCC1CC1)c1cc(Br)c(F)c(F)c1Nc1ccc(I)cc1Cl	20%	0%	0%	0%	0%	9%	0%	10%	5%	0%	0%	0%	0%	0%	0%	31%	3%	6%	18%	0%
FC(F)(F)c1cc(Br)cc(Nc2nccc(-c3cnn4ncccc34)n2)c1 [GW810578]	35%	12%	7%	14%	0%	3%	0%	19%	0%	32%	0%	17%	11%	0%	0%	0%	5%	0%	0%	17%
C[C@@H](Oc1cc(-n2cnc3cc(-c4cnn(C)c4)ccc32)sc1C(N)=O)c1ccccc1Cl [GSK580432]	42%	15%	15%	100%	69%	40%	0%	2%	20%	10%	57%	49%	80%	20%	3%	64%	88%	70%	0%	14%
NC(=O)c1ccc(-c2cc3ncnc(SCC(=O)O)c3s2)cc1	38%	0%	0%	0%	0%	39%	0%	6%	28%	12%	0%	0%	0%	0%	0%	21%	0%	0%	0%	0%
